CHO-K1 Ca PAM – nonselective activator or artifact in parental CHO-K1 calcium assay; ATP EC20, Fluo-8 calcium fluorescence; 0% at ATP EC20, 100% at ATP max; activation, % at 3 µM; 0.02% of 360,000 active; AID 602247;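 active = activation above the run cutoff, the mean activation of all test compounds plus 3 SD, cut at about 40% in these data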;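 also: peak over basal fluorescence ratio in a 140 s read after ATP addition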
CHRM1 agonist – activates human CHRM1 receptor; P11229; CHO-K1 hM1, Fluo-8 calcium fluorescence, agonist mode; 0% DMSO, 100% acetylcholine EC100; activation, % at 3 µM; 0.33% of 360,000 active; AID 588814;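 active = activation above the run's mean compound activation plus 3 SD, cut at about 16% in these data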;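 also: peak over basal fluorescence ratio within a 140 s kinetic read after compound addition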
Target sequence (P11229 whole entry, looked up): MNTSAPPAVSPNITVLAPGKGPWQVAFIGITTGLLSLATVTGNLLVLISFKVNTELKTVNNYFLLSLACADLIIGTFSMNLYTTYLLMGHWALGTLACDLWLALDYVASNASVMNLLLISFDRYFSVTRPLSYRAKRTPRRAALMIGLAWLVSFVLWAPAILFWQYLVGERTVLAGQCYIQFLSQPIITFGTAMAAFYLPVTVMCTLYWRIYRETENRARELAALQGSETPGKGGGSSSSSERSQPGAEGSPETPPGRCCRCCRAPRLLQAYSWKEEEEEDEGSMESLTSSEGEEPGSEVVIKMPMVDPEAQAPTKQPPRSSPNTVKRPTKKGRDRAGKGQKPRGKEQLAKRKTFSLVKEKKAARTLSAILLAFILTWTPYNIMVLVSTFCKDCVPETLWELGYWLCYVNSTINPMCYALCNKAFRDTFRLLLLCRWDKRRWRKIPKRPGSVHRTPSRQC
CHO-K1 Ca antag – M1 antagonist counterscreen hit in parental CHO-K1 cells. ATP-induced calcium, Fluo-8 fluorescence. inhibition, % at 3 µM. 0.6% of 360,000 active. AID 602250;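 active = inhibition above a per-plate cutoff, the plate's mean sample inhibition plus 3 SD, cut at about 24% in these data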;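 also: 0% = DMSO plus EC80 ATP and 100% = DMSO alone without ATP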
CHRM1 antagonist – antagonists of human M1 muscarinic receptor; 1.3% of 360,000 active; inhibition, % at 3 µM; CHO-K1 hM1, Fluo-8 calcium fluorescence, ACh EC80 antagonist;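 active = percent inhibition above its own plate's cutoff, namely the mean of that plate's compound wells plus 3 SD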;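 also: peak over basal fluorescence ratio during 140 s after agonist addition; 0% = ACh EC80 plus DMSO and 100% = DMSO alone without agonist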
M1 ag parental – nonselective activator or artifact in parental CHO-K1 cells. Fluo-8 calcium fluorescence; scaled to maximal ATP response, vehicle zero. activation, % at 3 µM. 0.48% of 360,000 active; in the data active = activation above about 15%;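 also: untransfected CHO-K1 host cells lacking M1 receptor as counterscreen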
CHRM1 PAM – positive allosteric modulators of human M1 muscarinic receptor. CHO-K1 hM1, Fluo-8 calcium fluorescence, ACh EC20; 0% = ACh EC20, 100% = maximal ACh. P11229. activation, % at 3 µM. 0.088% of 360,000 active; in the data active = activation above about 19%, passing the limit was not always enough
Numbers without * were called inactive; nt = no result shown. Sampled rows, rich in hits. Any-hit rate of the full collection: about 2.4%.

SMILES | CHO-K1 Ca PAM | CHRM1 agonist | CHO-K1 Ca antag | CHRM1 antagonist | M1 ag parental | CHRM1 PAM
CN1CCN(C2Cc3cc(F)ccc3Sc3ccc(Cl)cc32)CC1 (stereo not drawn) | 14 | -1 | -17 | 100* | 5 | -26
COc1ccc(CNC(C)CCc2ccccc2)cc1 (stereo not drawn) | -9 | -10 | -2 | -18 | 0 | 2
CCOC(=O)C1CCCN(C(=O)c2sc3nc(-c4ccc(OC)cc4)cn3c2C)C1 (stereo not drawn) | 15 | 28* | -5 | -1 | 0 | -6
O=C(O)c1cc([N+](=O)[O-])ccc1NCc1ccccc1 | -6 | -2 | 13 | 3 | 0 | -2
O=C(NCC1CCN(Cc2cccc(Cl)c2)CC1)Nc1ccc(Cl)cc1 | -8 | -4 | -1 | -2 | 11 | -2
CCOCCN1CCN(C2c3ccccc3CSc3ccccc32)CC1 (stereo not drawn) | 2 | -8 | 0 | 100* | 0 | -26
O=C(Nc1ccc(Cl)c(Cl)c1)Nc1ccon1 | -20 | 4 | 20 | 24* | 11 | -15
O=C(NC(=S)NCCC1=CCCCC1)c1ccccc1Br | 19 | -14 | -7 | -2 | 3 | -6
CCN(CC)S(=O)(=O)c1cccc(C(=O)N/N=C/c2ccc(O)c(O)c2O)c1 | -7 | -6 | 0 | 6 | 0 | 26*
N=c1n(N)c2ccccc2n1CC(=O)c1ccc(Br)cc1 | 19 | -9 | -13 | 3 | 0 | -9
Cc1cccc(Cn2c(N3CCCCC3C)nc3c2c(=O)[nH]c(=O)n3C)c1 (stereo not drawn) | 3 | -10 | 2 | 32* | 0 | -28
COc1cnc(-c2ccccn2)nc1Oc1ccc(Cl)cc1 | -6 | -2 | 24* | -5 | 0 | 9
CCc1ccc2oc(C(=O)Nc3nonc3CC)c(C)c2c1 | 0 | -4 | -9 | -12 | 0 | -1
O=C(NC(=S)NNC(=O)c1ccccc1O)c1ccc([N+](=O)[O-])cc1 | 3 | -3 | -7 | 2 | 1 | 3
CC(=O)Nc1ccc(S(=O)(=O)N[C@@H](C)C(=O)N2CCN(C/C=C/c3ccccc3)CC2)cc1 | 12 | 8 | -13 | -11 | 1 | 23
CCN(CCS(=O)(=O)c1ccc(Br)cc1)Cc1nc2ccccc2c(=O)[nH]1 | -19 | -6 | 3 | 27 | 1 | -10
CN1C(=O)C(C)(C)c2cc(S(=O)(=O)N3CCN(c4ccc(F)cc4)CC3)ccc21 | -4 | -2 | -4 | 4 | 1 | 0
O=C(O)c1cc(N2C(=O)CCC2=O)ccc1Cl | 1 | -2 | -12 | -10 | 0 | 20
CN(C)C(CNC(=O)CN1C(=O)NC2(CCCC2)C1=O)c1ccccc1 (stereo not drawn) | 9 | -8 | -4 | 48* | 1 | -22
CCCC(=O)Nc1ccc(S(=O)(=O)N2CCCC2)cc1 | 6 | -7 | -7 | -9 | 1 | 11
Cc1cc(Cl)c(OCCOCCN2CCCC(C)C2)c(Br)c1 (stereo not drawn) | 5 | -7 | -14 | 62* | 2 | -28
C[C@H](CO)N1C[C@H](C)[C@@H](CN(C)S(=O)(=O)c2ccc(F)cc2)Oc2ccc(NC(=O)CCN3CCOCC3)cc2C1=O | 16 | -11 | -25 | -1 | 0 | -4
COc1ccc(CNC(=O)CCC(=O)n2ncc3cc(C)ccc32)cc1 | -7 | -6 | 24* | -14 | 0 | 12
CN(C)S(=O)(=O)c1ccc(C(=O)NCc2nnc(SCC(=O)NCc3ccco3)o2)cc1 | 7 | -5 | -3 | -10 | 1 | 10
CN(C)CC/C=C1/c2ccccc2Sc2c(O)cc(Cl)cc21 | 0 | -10 | 4 | 97* | 2 | -31
SMILES | CHO-K1 Ca PAM | CHRM1 agonist | CHO-K1 Ca antag | CHRM1 antagonist | M1 ag parental | CHRM1 PAM
O=C1CC(c2ccc(F)cc2)CC(O)=C1C=NCCN1CCNCC1 (stereo not drawn) | -5 | -5 | 13 | 4 | 0 | -10
Cn1c(-c2cccc([N+](=O)[O-])c2)cnc1NCc1cccc([N+](=O)[O-])c1 | 16 | -5 | -17 | 19 | 2 | -18
CC(=O)N(C)c1ccc(NC(=O)Nc2ccc(C)c(C)c2)cc1 | -2 | 1 | 14 | 27* | 7 | -18
O=C(Nc1ccncc1)c1cc2ccccc2cc1O | 5 | 4 | -8 | 2 | 16* | -4
COc1cc(OC)cc(C(=O)NNC(=O)CCc2nc3ccccc3c(=O)[nH]2)c1 | 11 | -2 | -18 | -10 | 0 | 11
COc1ccc(N2C(=O)CC(N3CCN(S(=O)(=O)c4cc(C)ccc4C)CC3)C2=O)cc1 (stereo not drawn) | 2 | -4 | 12 | 5 | 16* | -5
Cc1cc(C(=O)CSc2cccc[n+]2[O-])c(C)n1-c1ccc(OC(F)F)cc1 | 17 | 0 | -8 | -7 | 13 | 2
CCn1c(SC(C)C)nnc1-c1cc(-c2ccccc2)sc1N | -9 | -5 | 28* | 3 | 0 | 1
Cc1cc([N+](=O)[O-])ccc1NCc1ccc2c(c1)OCCO2 | 12 | -1 | -6 | -21 | 2 | 15
O=C(Nc1ccc(S(=O)(=O)N2CCCC2)cc1)C1CCN(S(=O)(=O)c2ccc(F)cc2)CC1 | -1 | 17* | 1 | 10 | 11 | -8
CCOc1ccc(NC(=S)N(CCOC)C2CCN(C(C)C)CC2)cc1 | -9 | -4 | -9 | -4 | 0 | 0
Cc1ccc(C#CC[N+]2(CC#Cc3ccc(C)cc3)CCCCC2)cc1 | 0 | -10 | 6 | 48* | 0 | -27
COc1ccc(CNC(=O)[C@@H]2CC=C[C@@H]3CCN(Cc4ccc(Cl)c(Cl)c4)C(=O)[C@@H]32)cc1 | 0 | -2 | -6 | -4 | 0 | 10
COc1ccc(N=C2SCC(c3ccc([N+](=O)[O-])cc3)=NN2CCO)cc1 | -7 | -2 | 15 | 12 | 15* | -7
COc1ccccc1NC(=O)Nc1nnc(CC(=O)Nc2ccccc2C)s1 | 7 | -3 | -11 | -5 | 0 | 8
Nc1cccnc1Oc1ccc(F)cc1 | 8 | -2 | -10 | 3 | 4 | -7
CC(C)(C)c1nnc(N/N=C/c2cc(Br)ccc2O)n(N)c1=O | -4 | 4 | 15 | 35* | 11 | -17
O=C(Nc1cc(Sc2ccccn2)cc([N+](=O)[O-])c1)c1ccc([N+](=O)[O-])cc1 | 14 | 2 | -4 | 24* | 3 | -16
NCCCCCc1nnc(SCc2ccc(Cl)cc2Cl)o1 | 13 | -5 | 16 | 33* | 1 | -14
Cc1nc2c(OCc3ccc(C(F)(F)F)cc3)cccn2c1N(C)CC1CC1 | -3 | -4 | 9 | 36* | 7 | -33
COC(=O)C1CCN(C(=O)CN(C)Cc2ccc(C(C)(C)C)cc2)CC1 | 7 | -11 | 4 | 34* | 0 | -25
O=S(=O)(c1ccc(NC(=S)NC2CCCC2)cc1)N1CCCC1 | -10 | -7 | 25* | 10 | 4 | -15
